TDP1 cell CPT – DT40-hTDP1 cell growth loss with CPT; 420,000 compounds, 12% hits; chicken DT40 Tdp1-/-;hTDP1 cells + 20 nM CPT, ATP luminescence, 48 h; AID 686979; Potency, µM (doses to about 46.2 µM), for inactives: at the highest dose activity change, negative = growth inhibition, actives largely listed as inhibitors; further: potency means the concentration at half of the fitted maximal effect; nearly all actives have a fitted effect of over 55% in size
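Chicken DT40 Tdp1-/- cells complemented with human TDP1, 400 cells/well, exposed to compounds plus 20 nM camptothecin for at least 48 h at 37 C; viability read as ATP content by CellTiter-Glo luminescence.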
DT40 TDP1 no CPT – qHTS for Inhibitors of human tyrosyl-DNA phosphodiesterase 1 (TDP1): qHTS in cells in absence of CPT; AID 686978, 2013; 420,000 compounds, 15% hits; Potency, µM (titrated, usually from 46.2 µM), inactives show top-dose activity change, negative = growth inhibition, usual class: inhibitors; DT40 Tdp1-/- hTDP1 cells, no CPT, ATP luminescence, 48 h; further: potency means the concentration at half of the fitted maximal effect; nearly all actives have a fitted effect of over 55% in size
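A cellular qHTS used chicken DT40 cells lacking endogenous Tdp1 but carrying stably transfected human TDP1. Compounds were applied without camptothecin, and cell growth kinetics were judged by ATP-dependent luminescence after ≥48 hr.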
RORgamma inh – blocks mouse ROR gamma transcriptional activity; P51450; Drosophila S2 Gal4-RORgamma UAS-luciferase reporter, 20 h; Potency, µM (series often up to 53.6 µM), for the others: at the top dose activity change, negative = inhibition, hits mostly inhibitors; 310,000 compounds, 5.4% hits; AID 2551; further: potency means the concentration at half of the fitted maximal effect; nearly all actives have a fitted effect of over 60% in size
Target sequence (P51450 whole entry, looked up, the tested form may be a part): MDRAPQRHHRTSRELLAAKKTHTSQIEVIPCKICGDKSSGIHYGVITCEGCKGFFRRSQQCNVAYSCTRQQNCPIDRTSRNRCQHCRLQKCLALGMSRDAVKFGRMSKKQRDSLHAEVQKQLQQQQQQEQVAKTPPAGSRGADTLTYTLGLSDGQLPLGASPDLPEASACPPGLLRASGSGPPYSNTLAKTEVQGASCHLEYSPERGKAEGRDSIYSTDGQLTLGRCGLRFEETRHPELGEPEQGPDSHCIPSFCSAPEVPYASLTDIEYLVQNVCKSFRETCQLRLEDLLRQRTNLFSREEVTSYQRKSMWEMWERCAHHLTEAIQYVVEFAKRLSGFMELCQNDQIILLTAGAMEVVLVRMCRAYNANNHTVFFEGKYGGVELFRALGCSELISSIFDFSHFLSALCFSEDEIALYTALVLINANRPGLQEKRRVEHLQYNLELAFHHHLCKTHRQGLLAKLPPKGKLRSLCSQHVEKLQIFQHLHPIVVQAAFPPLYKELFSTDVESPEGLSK
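Schneider cells (Drosophila), stable Gal4 DBD–ROR gamma + UAS-luc; 1 hr cmpd preincubation; Cu2+ induction 700 uM final; 20 hr ambient; luminescence.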
IL1B secr inh – inhibitors of inflammasome signaling (IL-1 beta secretion). 360,000 compounds, 4.7% hits. activity change, % at 57.5 µM. THP-1 LPS/ATP IL-1B secretion, AlphaLISA, 16 h; active compounds read low. AID 743279; in the data active means activity change below about -50%; inconclusive means mostly about -30% to -49%
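THP-1 cells pretreated 1 hr with compounds (up to 57.5 uM final), then stimulated with LPS (250 ng/mL final) plus ATP (1.25 mM final); secreted IL-1B measured by AlphaLISA after 16 hr, decreased signal indicating inhibition.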
LDHA inh – inhibitors of human lactate dehydrogenase A. P00338. purified LDHA, NADH/diaphorase-resazurin fluorescence; active compounds read low. activity change, % (values are at about 110 or 230 µM). 480,000 compounds, 0.15% hits. AID 1347041; in the data active means activity change below about -30%; inconclusive means mostly about -25% to -30%;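 further: plate controls were DMSO wells for no effect and wells without enzyme for full effect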
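Remaining NADH was detected by diaphorase (0.133 mg/mL) converting 37 µM resazurin to fluorescent resorufin, read at 0 and 20 minutes. The preceding 5-minute room-temperature reaction used 2 nM LDHA, 0.2 mM sodium pyruvate and 0.06 mM NADH at pH 7.4.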
Gal4-VP16 FLuc – Gal4-VP16 reporter inhibition counter-screen | Drosophila S2 Gal4-VP16 UAS-luciferase, luminescence, 20 h | 310,000 compounds, 3.5% hits | AID 2546 | Potency, µM (highest dose often 53.6 µM), for the others: at the highest dose activity, negative = inhibition, most hits filed as inhibitors;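 further: Gal4-VP16 expression switched on by copper sulfate through the metallothionein promoter; potency means the concentration at half of the fitted maximal effect; nearly all actives have a fitted effect of over 50% in size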
Numbers without * were called inactive; ! = not active in a repeat; [ ] = remark or other dose. In the library only some 18% were active in any assay of this set; here they are far more common. Unless noted, the call rests on the fitted dose curve; in most records, active means well fitted curve in the direction sought with a large enough effect; inconclusive means small, poorly fitted or top-dose-only effect, or another doubt; inactive means no such curve, though single readings can be large; an effect the other way counts as inactive or inconclusive. Unless noted, on the % scale 0 is the no-effect control and ±100 the full control effect.

What do the screens show for `N#CC1=C(N)Oc2c(c(=O)sc3ccccc23)C1c1cccnc1` (stereo unspecified)?
TDP1 cell CPT: 8.2µM*; DT40 TDP1 no CPT: 8.2µM*; RORgamma inh: -36%; IL1B secr inh: 23; LDHA inh: -17; Gal4-VP16 FLuc: -1%

How did COc1ccccc1-n1c(Cc2ccccc2)nc2ccccc2c1=O do in these assays?
TDP1 cell CPT: 2%; DT40 TDP1 no CPT: -30%; RORgamma inh: inconclusive; IL1B secr inh: inconclusive; LDHA inh: -3; Gal4-VP16 FLuc: -2%

How did CC(C)(O)C1O[C@H]2CC[C@@]3(C)[C@@](O)(CC[C@H]4Cc5c([nH]c6ccccc56)[C@@]43C)C2=CC1=O (stereo partly specified) do in these assays?
TDP1 cell CPT: 21µM*; DT40 TDP1 no CPT: 24µM*

How did CCCCCCCC(=O)Cl do in these assays?
RORgamma inh: -16%; Gal4-VP16 FLuc: -4%

What do the screens show for `O=C1NCN(c2ccccc2)C12CCN(C(CCc1ccccc1)c1nnnn1C1CCCCC1)CC2` (stereo unspecified)?
TDP1 cell CPT: inconclusive; DT40 TDP1 no CPT: inconclusive; IL1B secr inh: -56*; LDHA inh: -8

How did S=P(N1CCOCC1)(N1CC1)N1CC1 do in these assays?
TDP1 cell CPT: 5.2µM*; DT40 TDP1 no CPT: 6.5µM*; IL1B secr inh: 5; LDHA inh: -1

How did COc1ccc(N2C(=O)/C(=C/c3ccc(N(C)C)o3)C(=O)NC2=S)cc1 do in these assays?
TDP1 cell CPT: -18%; DT40 TDP1 no CPT: -5%; RORgamma inh: -4%; IL1B secr inh: -2; LDHA inh: 3; Gal4-VP16 FLuc: -5%

How did O=C(O)c1[se]c2ccccc2c1Br do in these assays?
LDHA inh: 1

What do the screens show for `CC(C)(C)P(=O)(N1CCOCC1)N1CCOCC1`?
TDP1 cell CPT: 25%; DT40 TDP1 no CPT: 9%; RORgamma inh: -2%; IL1B secr inh: 20; LDHA inh: -9; Gal4-VP16 FLuc: 4%

What do the screens show for `COc1ccc(-n2nnnc2C(c2ccnc3ccccc23)N2CCC3(CC2)C(=O)NCN3c2ccccc2)cc1` (stereo unspecified)?
TDP1 cell CPT: inconclusive; DT40 TDP1 no CPT: 23µM*; IL1B secr inh: 0; LDHA inh: -4

Results for COc1ccc2c3c([nH]c2c1)C(C)=NCC3 ?
TDP1 cell CPT: inconclusive; DT40 TDP1 no CPT: 18µM*!; RORgamma inh: inconclusive; IL1B secr inh: -84*; LDHA inh: -2; Gal4-VP16 FLuc: 3%

How did O=[N+]([O-])c1ccc(N2CCCC2)c2ccncc12 do in these assays?
TDP1 cell CPT: inconclusive; DT40 TDP1 no CPT: 21µM*; RORgamma inh: 10%; IL1B secr inh: 15; LDHA inh: 7; Gal4-VP16 FLuc: -28%

What do the screens show for `Cc1ccc(-n2c(=O)[nH]c3ccc(Br)cc3c2=O)cc1`?
TDP1 cell CPT: -28%; DT40 TDP1 no CPT: -21%; LDHA inh: -8

How did CCN(CC)CCNC(=O)c1c(O)c2ccccc2n(Cc2ccccc2)c1=O do in these assays?
TDP1 cell CPT: 18µM*; DT40 TDP1 no CPT: 16µM*; RORgamma inh: inconclusive; IL1B secr inh: -6; LDHA inh: 1; Gal4-VP16 FLuc: 2%

Results for C[N+](C)(C)CC1CCCC(C[N+](C)(C)C)C1=O (stereo unspecified) ?
TDP1 cell CPT: 0.041µM*; DT40 TDP1 no CPT: 0.058µM*; IL1B secr inh: -23; LDHA inh: -41*

How did CSc1nc(N)c2c(n1)OC(N)=C(C#N)C2c1ccccc1F (stereo unspecified) do in these assays?
LDHA inh: -3

Results for CCOC(=O)c1ncn2c1CN(C)C(=O)c1cc(F)ccc1-2 ?
TDP1 cell CPT: inconclusive; DT40 TDP1 no CPT: -19%; RORgamma inh: inconclusive; IL1B secr inh: -53*; LDHA inh: -6; Gal4-VP16 FLuc: -3%

What do the screens show for `N#Cc1ccc(NC(=O)CSc2nnc(Cc3ccccc3)o2)cc1Cl`?
LDHA inh: 6

How did COC(=O)C1=C(c2ccc3ccccc3c2)C[C@@H]2CC[C@H]1N2C(=O)NCCCOC(C)C do in these assays?
TDP1 cell CPT: inconclusive; DT40 TDP1 no CPT: 15µM*; IL1B secr inh: 7; LDHA inh: -3

What do the screens show for `Cc1ccc(-c2nnc(Nc3ccc(O)cc3)c3ccccc23)cc1S(=O)(=O)N1CCOCC1`?
TDP1 cell CPT: inconclusive; DT40 TDP1 no CPT: 16µM*; LDHA inh: -2

How did CCC(=O)OC1CCC2C3CCC4=CC(=O)CC[C@@]4(C)C3CC[C@]12C (stereo partly specified) do in these assays?
TDP1 cell CPT: inconclusive; DT40 TDP1 no CPT: inconclusive; RORgamma inh: 36%; Gal4-VP16 FLuc: -18%

What do the screens show for `COc1ccc(-c2nc(CN3C(=O)CN=C(c4ccccc4Cl)c4cc(Cl)ccc43)c(C)o2)cc1OC`?
TDP1 cell CPT: inconclusive; DT40 TDP1 no CPT: inconclusive; LDHA inh: -2

How did COC(=O)[C@@]1(OC)C[C@@H]2O[C@@]1(C)n1c3ccccc3c3c4c(c5c6ccccc6n2c5c31)C(=O)N(C)C4 do in these assays?
RORgamma inh: -8%[10 µM]; Gal4-VP16 FLuc: -4%[10 µM]

What do the screens show for `COc1ccc2c(c1)C(c1ccc(N(CCCl)CCCl)cc1)=NCC2`?
TDP1 cell CPT: 16µM*; DT40 TDP1 no CPT: 13µM*; IL1B secr inh: -90*; LDHA inh: -6

How did COC(=O)C1=C(c2ccc(OC(F)(F)F)cc2)C[C@@H]2CC[C@H]1N2C(=O)NCCc1ccccc1 do in these assays?
TDP1 cell CPT: 2.9µM*; DT40 TDP1 no CPT: inconclusive; IL1B secr inh: 0; LDHA inh: 7

Results for O=C(CNC12CC3CC(CC(C3)C1)C2)c1ccc(Cl)cc1 ?
LDHA inh: -81*

Results for O=C1NC(=S)N(c2ccc(F)cc2)C(=O)/C1=C/c1ccccc1O ?
TDP1 cell CPT: inconclusive; DT40 TDP1 no CPT: -12%; RORgamma inh: -17%; IL1B secr inh: 1; LDHA inh: 0; Gal4-VP16 FLuc: 3%

Results for CCn1cc(CN2CCCC(C(=O)c3cccc(OC)c3)C2)c(C)n1 (stereo unspecified) ?
TDP1 cell CPT: -21%; DT40 TDP1 no CPT: -27%; RORgamma inh: -1%; IL1B secr inh: 35; LDHA inh: -10; Gal4-VP16 FLuc: 2%

What do the screens show for `C/C=C1/C[C@@H](C)[C@@](C)(O)C(=O)OCC2=CCN3CC[C@@H](OC1=O)[C@@H]23`?
RORgamma inh: -24%; Gal4-VP16 FLuc: -9%

What do the screens show for `COc1ccc(-c2cc3ccc(OC(=O)N(C)C)cc3oc2=O)cc1`?
LDHA inh: -1

How did CC(C)C[C@H](NC(=O)[C@H](CC(C)C)NC(=O)[C@H](Cc1ccccc1)NC(=O)[C@@H](N)Cc1ccc(O)cc1)C(=O)N[C@@H](CCCN=C(N)N)C(=O)N[C@@H](CC(N)=O)C(=O)N1CCC[C@H]1C(=O)O do in these assays?
RORgamma inh: 5%; Gal4-VP16 FLuc: 5%

High-throughput results (PubChem)
